PubChem BioAssay
Activity calls are given as the source filed them.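 Rule for the calls, unless noted: active = compounds killing one labelled cell type while sparing the other, by normalised counts and ratio limits, not self-fluorescent; inactive = the rest.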

Legend:
[1] = biological target: 6-phosphogluconate dehydrogenase, decarboxylating (Homo sapiens) (UniProt P52209); assay: inhibition of human phosphogluconate dehydrogenase – biochemical, recombinant enzyme, NADPH absorbance, primary screen (AID 1159550;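 active = at least 20% inhibition of 6-phosphogluconate dehydrogenase activity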); details: recombinant 6PGD, NADPH absorbance 341 nm; at 10 µM; stronger effect = higher value
Chain of 6-phosphogluconate dehydrogenase, decarboxylating (Homo sapiens) (P52209 whole entry, looked up): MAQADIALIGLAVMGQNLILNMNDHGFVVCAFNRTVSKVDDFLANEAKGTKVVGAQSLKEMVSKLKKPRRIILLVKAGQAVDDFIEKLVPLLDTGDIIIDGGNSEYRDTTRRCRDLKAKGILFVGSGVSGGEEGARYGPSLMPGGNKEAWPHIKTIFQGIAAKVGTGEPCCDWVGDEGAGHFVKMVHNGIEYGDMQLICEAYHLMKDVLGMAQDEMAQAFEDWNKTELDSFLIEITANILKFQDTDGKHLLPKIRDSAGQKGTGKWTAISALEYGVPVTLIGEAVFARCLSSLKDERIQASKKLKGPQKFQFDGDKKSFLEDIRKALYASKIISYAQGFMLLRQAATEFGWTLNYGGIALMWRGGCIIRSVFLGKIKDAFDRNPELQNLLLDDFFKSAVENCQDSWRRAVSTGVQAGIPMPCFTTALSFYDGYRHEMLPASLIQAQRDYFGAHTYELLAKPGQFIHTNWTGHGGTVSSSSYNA

[2] = EMT-state selective cytotoxicity in co-culture – imaging, PC-3E GFP, TEM4-18 mCherry, primary screen (AID 1345086); details: PC-3E GFP / TEM4-18 mCherry co-culture, imaging cell counts, at 1 µM; for red/green cell ratio (normalised): actives lie on both sides, counts scaled to control wells, 1 = unselective;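 for all read-outs here: cells exposed to compound for 72 h before imaging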;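 for red/green cell ratio (normalised): normalised mesenchymal count divided by normalised epithelial count so high means epithelial killing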
[3] = biological target: Mitogen-activated protein kinase 7 (Homo sapiens) (UniProt Q13164); assay: Gal4-ERK5 driven luciferase induction – cell-based, HTS, primary screen (AID 1508626;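 active = luciferase signal above three times the same-plate solvent-only control wells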;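 note: luciferase driven by Gal4-ERK5 fusion binding five Gal4 sites before minimal TATA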); details: HeLa Gal4-ERK5 transactivation, 18 h, at 5 µM, stronger effect = higher value
Chain of Mitogen-activated protein kinase 7 (Homo sapiens) (Q13164 whole entry, looked up, the tested form may be a part): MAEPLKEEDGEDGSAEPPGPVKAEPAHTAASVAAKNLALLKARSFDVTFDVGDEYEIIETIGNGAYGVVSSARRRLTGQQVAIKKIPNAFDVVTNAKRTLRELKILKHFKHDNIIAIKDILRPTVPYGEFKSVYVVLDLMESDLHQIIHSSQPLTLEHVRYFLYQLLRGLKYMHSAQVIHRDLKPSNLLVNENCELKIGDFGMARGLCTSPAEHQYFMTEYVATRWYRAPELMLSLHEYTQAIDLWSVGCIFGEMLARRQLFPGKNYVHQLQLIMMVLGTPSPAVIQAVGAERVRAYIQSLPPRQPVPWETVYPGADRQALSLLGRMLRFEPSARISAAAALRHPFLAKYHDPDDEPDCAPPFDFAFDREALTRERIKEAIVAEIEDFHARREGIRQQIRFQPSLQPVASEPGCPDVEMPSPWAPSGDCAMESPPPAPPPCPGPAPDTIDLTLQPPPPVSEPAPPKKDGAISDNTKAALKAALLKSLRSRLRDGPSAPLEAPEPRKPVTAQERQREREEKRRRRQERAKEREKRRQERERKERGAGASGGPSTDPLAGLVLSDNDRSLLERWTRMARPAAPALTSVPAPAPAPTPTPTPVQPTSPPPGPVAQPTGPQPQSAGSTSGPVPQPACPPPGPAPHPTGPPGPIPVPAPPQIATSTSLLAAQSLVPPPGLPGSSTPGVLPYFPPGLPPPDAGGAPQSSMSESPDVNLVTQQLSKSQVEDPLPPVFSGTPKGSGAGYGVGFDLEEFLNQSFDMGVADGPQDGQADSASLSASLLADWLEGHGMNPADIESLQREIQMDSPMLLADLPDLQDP

[4] = measured here: epithelial PC-3E GFP cell survival
[5] = measured here: mesenchymal TEM4-18 mCherry cell survival

| SMILES | inhibition [1] | red/green cell ratio (normalised) [2] | normalised cell number [2, 4] | normalised cell number [2, 5] | luciferase signal [3] |
| --- | --- | --- | --- | --- | --- |
| CCOc1ccc(C(=O)c2ccc(OC)c(O)c2O)cc1 | -3.36% (inactive) | 0.9 (inactive) | 0.9 | 0.81 | 68 AU (inactive) |
| COc1c(O)cccc1O | -5.16% (inactive) | 0.77 (inactive) | 0.96 | 0.74 | 76 AU (inactive) |
| COc1ccc(-c2c(O)c3c(OC)c4c(cc3oc2=O)OC(C)(C)C=C4)cc1 | 11.4% (inactive) | 0.9 (inactive) | 1.02 | 0.92 | 88 AU (inactive) |
| C=CC(C1=CC(=O)C(OC)=CC1=O)c1ccc(OC)cc1 (stereo not given) | 9.18% (inactive) | 0.93 (inactive) | 1.1 | 1.03 | 36 AU (inactive) |
| CC(C)=CCc1c2c(c3occ(-c4ccc(O)cc4)c(=O)c3c1O)C=CC(C)(C)O2 | 8.7% (inactive) | 1.02 (inactive) | 1.04 | 1.06 | 392 AU (active) |
| Cn1c(=O)[nH]c(=O)c2[nH]cnc21 | 5.61% (inactive) | 0.93 (inactive) | 1.22 | 1.13 | 52 AU (inactive) |
| COc1ccc2c(=O)c(CC(=O)O)coc2c1 | -1.05% (inactive) | 0.91 (inactive) | 0.98 | 0.89 | 60 AU (inactive) |
| COc1c(O)cc(O)cc1O | 8.04% (inactive) | 1.07 (inactive) | 0.92 | 0.98 | 40 AU (inactive) |
| CC1=C(/C=C/C(C)=C/C=C/C(C)=C/C=C/C=C(C)/C=C/C=C(C)/C=C/C(=O)[C@]2(C)C[C@@H](O)CC2(C)C)C(C)(C)C[C@H](O)C1 | 1.92% (inactive) | 1.16 (inactive) | 0.85 | 0.98 | 20 AU (inactive) |
| C=C[C@@](C)(O)CCC1C(=C)C[C@H](O)C2C(C)(C)CCCC12C (stereo not given in full) | 15.2% (inactive) | 0.87 (inactive) | 1.07 | 0.93 | 64 AU (inactive) |
| C=CC(C1=CC(=O)C(OC)=CC1=O)c1ccccc1 (stereo not given) | -2.35% (inactive) | 1.14 (inactive) | 0.95 | 1.08 | 60 AU (inactive) |
| COc1cc(O)cc(OC)c1OC | -0.756% (inactive) | 1.04 (inactive) | 1.01 | 1.04 | 20 AU (inactive) |
| OC[C@H]1O[C@@H](n2cnc3c(NCc4ccco4)ncnc32)[C@H](O)[C@@H]1O | 3.79% (inactive) | 1.48 (inactive) | 0.37 | 0.55 | 40 AU (inactive) |
| O=C(O)CCCCCCCCCCCCC1C=CCC1 (stereo not given) | -14% (inactive) | 1 (inactive) | 1.02 | 1.02 | 20 AU (inactive) |
| Nc1nc2ncc(=O)[nH]c2c(=O)[nH]1 | -1.84% (inactive) | 1.01 (inactive) | 1.17 | 1.18 | 56 AU (inactive) |
| COc1cc(-c2coc3cc(OC)c(OC)c(OC)c3c2=O)cc(OC)c1OC | 12.5% (inactive) | 1.13 (inactive) | 0.98 | 1.1 | 100 AU (inactive) |
| COc1ccc2c(C)cc(=O)oc2c1 | 13.6% (inactive) | 1.03 (inactive) | 1.13 | 1.16 | 60 AU (inactive) |
| COc1cc2c(cc1OC)C(=O)OC2 | 7.46% (inactive) | 0.97 (inactive) | 0.96 | 0.94 | 160 AU (inactive) |
